Consider 68 sequences from PubChem BioAssay AID1508600 (Functional Genomics Laboratory (NCATS/FGL), 2020).

Among all 53,000 sequences or so, about 3,700 (7%) were called active.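 The calls were made as follows: active = gene knockdowns whose robust z-score for IL-1 alpha signal is at least 2 or at most -2, so actives lie on both sides; inactive = the rest.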 This excerpt belongs to a sample that is enriched for actives.

A short description of the assay: Components of the Cytosolic LPS Sensing Pathway: Gene Identification via Genome-wide siRNA Screen.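 Also: robust z of the log signal after scaling to non-targeting control siRNA wells of the plate.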 Particulars: RAW264.7 macrophages, IL-1a HTRF, actives lie on both sides, screened at 100 nM (by protocol), cells primed 5 h with Pam3CSK4 first. Put shortly: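 RAW264.7 mouse macrophages reverse-transfected with single siRNAs (100 nM final) for 48h, primed with Pam3CSK4 for 5 hours, then transfected with LipidA for 24 hour. Supernatant IL-1a read by HTRF; values normalized to negative-control median, log-transformed robust z-scores.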
(In general: In TR-FRET formats the signal depends on donor and acceptor labels being close together.)
With GGAAGAAACAUGUAUCAUGTT against Tff1, the z-score was 0.556 (inactive).

With GGCAUUUGAGUGGACUGUUTT against Hirip3, the z-score is 0.421 (inactive). With GGAAAACACAGCUACGGAATT against Ak5 the figure was 2.21 (active); with CGAACAGUGCUUCGUAUGUTT against Lims1, -1.04 (inactive); with GGAUCCUCACCAAGAUUACTT against Mrps22, 0.391 (inactive). Regarding GGCCCAAGAGAAUAUCCAGTT against Gm6460, the z-score is 0.281 (inactive). In the case of GGUUUACCUCUAUGCUAUGTT against Upk3a it was 1.39 (inactive); in that of GCGCAAAGAUGGCUAUUGCTT against Adamts3, 1.42 (inactive); in that of GGGAAAAGAUUCAGCUAGATT against Ntn4, -1.16 (inactive). In the case of GCUGAGUUGACUCCUACUGTT against Mcpt1 it was -2.23 (active). With GGUACUCCUAGAACUCUACTT against 2410002F23Rik, the z-score was 1.01 (inactive). In the case of GGUCAUUGGUAGGUCCACUTT against Rusc2 it was 0.338 (inactive). With GGUGGCCGUGAAGAAGAUCTT against Mapk4 the figure was -0.902 (inactive); with GCGAUAUUAACUAUGGAGATT against Gpr149, -0.601 (inactive). In the case of GGAGGUGUUAGAUUUUGACTT against Asrgl1 it was -0.295 (inactive); in that of GCUUAUAGUUCAGUUUUUGTT against Ints8, 0.835 (inactive); in that of GGCGCAUUAGCAGAGACUGTT against Mrps5, 4.17 (active). For the sequence GGGCAGAAAACAACUGGAATT against Pappa, the z-score is -1.1 (inactive).

Take GGACAAAGUCACAGAGUCCTT against Slc26a5: the z-score was -2.08 (active).

For GAACGACAACCCGAUAAUGTT against Ttc9c, the z-score was -0.141 (inactive). With GCAUCUCAAGGAUCUUCGGTT against Syngr4 the figure was -0.0821 (inactive); with GGACAUCAAUUCAACAGUUTT against Lifr, -0.361 (inactive). In the case of GGAAUUCUUCAUCCAUGGATT against Olfr570 it was -2.66 (active); in that of GGCAUCUUCCUUUAAAAAGTT against Gar1, -0.708 (inactive). As to GACCUGUUUUGUCUUUUGCTT against Ms4a4c, the z-score was 1.34 (inactive).

As for GCAUCUACUCCCUAUAGACTT against Nin, the z-score was 0.322 (inactive). With GCCUACGAGGACAGUACAATT against Mst1r the figure was 1.16 (inactive); with GGCAUUAGGAUACAUAACATT against Rpgrip1l, -0.743 (inactive); with CCAUAUUGGCAAUCUCUAGTT against Khdc1a, 2.15 (active). Consider GGCUCGGACCAAAAAAAUUTT against Msantd3, for which the z-score was -1.33 (inactive).

As for GGGCUGGCUACGAUAAGCUTT against Tes, the z-score was 1.53 (inactive).

On to GGACUUGGGUCAUUGUGAGTT against Grpel1, for which the z-score is -0.93 (inactive). In the case of GGAAUUGGGUAGUACAAAATT against Irak1 it was 0.282 (inactive); in that of GCGCGACCUUCGAAUGUAATT against Rnf5, -0.834 (inactive).

In the case of GGUGGAAGACUUCAGUGAATT against Clgn, the z-score was 0.384 (inactive).

As to GGAACACAAAUUGUGCUUATT against Zfp462, the z-score was 0.199 (inactive).

As to CGGACACACAGUUGAUCCGTT against Cct6b, the z-score is -2.15 (active). On to GGCUGCUUAUAAAAUUUUCTT against Mipep, for which the z-score was 0.398 (inactive). With GCAAGCCAACUGACCAUCATT against Nudt2, the z-score is 0.486 (inactive). With CCCUUGAACAUUCUACUCUTT against 1700012A03Rik the figure was -0.955 (inactive); with GGCCAACAAGGAAAACAUCTT against Bcas2, 1.33 (inactive). For the sequence CGACCAAAAUCAAAACAGCTT against Defb12, the z-score is -0.093 (inactive). For the sequence GGAAAUCUCAGGUGAGGUCTT against Clcc1, the z-score was -0.127 (inactive). For GCGAUGUGGACAGAAGUACTT against Cyba, the z-score was 1.01 (inactive). In the case of “GGGAGAUCUUGACAAAUUCTT against Aplp1” it was 2.32 (active). With GGAUUGGCAACCUCCAUUUTT against Kdm5a the figure was -0.312 (inactive); with GGUACAGAAACAGUUAGUUTT against Olfr432, 0.328 (inactive). With GGCACACUUAAGUAAAAGUTT against Kras the figure was -0.542 (inactive); with GGCUCUUCACUCAUGUAUGTT against Olfr703, -0.931 (inactive). For the sequence GGAAUAUGCCCAAGUUUUUTT against Ctnna1, the z-score is 2.86 (active).

As for GGAUAACACCACCAACUAUTT against Akap8l, the z-score was 0.456 (inactive).

CCUCCAGAUAACAAAUGCATT against Dlx3: the z-score is 0.335 (inactive). With CCAAUCCAAACGAAGUUAATT against Rgs9 the figure was -0.977 (inactive). With GGAGAGUAAAACCAAUACATT against Fam76a the figure was -0.0433 (inactive). With GGAGAUUGAUGAGCAUGCCTT against Rab40b the figure was -2.15 (active); with GGAUAAGGAGAUGAAUUCCTT against Aard, 1.01 (inactive); with GGAGGUGGUGCUUAAAGGUTT against Rnf122, 0.41 (inactive).

In the case of GGUGGAACACAUAUUUUAATT against Tbc1d13, the z-score was 0.837 (inactive).

Take CGAAUGUCCUGGAAGCAAATT against Olfr142: the z-score was -0.0904 (inactive). With GGACAGGAAGGUCAUCCCUTT against Sntb2 the figure was -0.568 (inactive); with “CCUAGACAAUACUUGCCUGTT against Gpr180”, 0.873 (inactive); with GAACUACCUGGACUUCCACTT against Cox6b1, 2.5 (active).

Regarding GGAAAGAAGAAGAGUCUAATT against Nucb2, the z-score was 0.994 (inactive). In the case of GCAACCUGUCCCUUCUUGATT against Olfr225 it was 1.53 (inactive). With GCCAGUCCUGAUAGCAUCATT against Rhox6 the figure was -3.2 (active). In the case of GCACCUAGCAUAGCAAUGGTT against Slc24a1 it was 0.695 (inactive). Regarding GGCGAUUUCAACUGAAAAUTT against Jakmip1, the z-score is 0.548 (inactive). In the case of GCUUGUUCGGGAAUCUUAUTT against Olfr292 it was 0.116 (inactive).
